# Measured values: PubChem BioAssay (NCATS)
# Several values for one entry are separate records, joined by “and”; a condition that tells them apart may be missing. Equal values may be shown once. Inconclusive results are not listed. Entries that show only a call come without a potency. Activity calls are given as the source filed them. Calls follow the shape of the dose curve; as a rule, active = well fitted inhibition curve with a large enough effect; inconclusive = small, poorly fitted or top-dose-only effect; inactive = flat fitted curve, though single readings scatter.
# Assays:
# [1] = biological target: Glutathione peroxidase 1 (Homo sapiens) (UniProt P07203); experiment: Primary qHTS Assay for Inhibitors of Recombinant Selenoprotein Glutathione Peroxidase 1 (GPX1) (AID 1845191); also: potency is read from the fitted curve at half-maximal effect
# Summary of the method: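 GPX1 10 nM, GR 100 nM, GSH 1 mM, NADPH 0.5 mM, CHP 0.5 mM (final). 30-min cpd preincubation, RT. Ex340/Em450 read t=0, t=15 min.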
# [2] = biological target: Phospholipid hydroperoxide glutathione peroxidase GPX4 (Homo sapiens) (UniProt P36969); experiment: Primary qHTS Assay for Inhibitors of Recombinant Selenoprotein Glutathione Peroxidase 4 (GPX4) (AID 1845192)
# Summary of the method: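 qHTS, GR-coupled: GPX4 200 nM + cpd 30 min RT → GSH 1 mM, NADPH 0.5 mM, GR 100 nM → CHP 0.5 mM start; fluor 340/450 at t0 and t15 min; no-enzyme wells as control.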
# Also: nearly all actives have a fitted effect of over 65% in size.
# Chain of Glutathione peroxidase 1 (Homo sapiens) (P07203 whole entry, looked up): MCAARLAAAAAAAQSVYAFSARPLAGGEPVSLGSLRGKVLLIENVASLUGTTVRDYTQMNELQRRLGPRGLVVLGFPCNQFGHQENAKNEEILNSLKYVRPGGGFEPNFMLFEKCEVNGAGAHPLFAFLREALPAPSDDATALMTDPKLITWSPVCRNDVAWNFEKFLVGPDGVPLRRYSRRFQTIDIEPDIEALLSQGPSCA
# Chain of Phospholipid hydroperoxide glutathione peroxidase GPX4 (Homo sapiens) (P36969 whole entry, looked up): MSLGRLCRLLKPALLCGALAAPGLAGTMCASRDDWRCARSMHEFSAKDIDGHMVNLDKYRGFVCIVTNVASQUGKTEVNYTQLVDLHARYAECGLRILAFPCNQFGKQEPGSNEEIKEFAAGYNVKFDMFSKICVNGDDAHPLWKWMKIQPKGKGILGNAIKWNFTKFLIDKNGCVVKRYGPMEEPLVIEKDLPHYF
structure (smiles),measurement,setting,value
CN(C)CCc1c[nH]c2ccc(CS(=O)(=O)N3CCCC3)cc12,Potency,[1],inactive
O=c1cc(O)c(Cl)c[nH]1,Potency,[1],inactive
same,Potency,[2],inactive
COC(c1ccccc1)(c1ccccc1)[C@H](Oc1nc(C)cc(C)n1)C(=O)O,Potency,[1],inactive
same,Potency,[2],inactive
CCc1c2c(nc3ccc(OC(=O)N4CCC(N5CCCCC5)CC4)cc13)-c1cc3c(c(=O)n1C2)COC(=O)[C@]3(O)CC,Potency,[1],20.2 µM (active) and 2.05 µM (active)
C[C@@H](NCCCc1cccc(C(F)(F)F)c1)c1cccc2ccccc12,Potency,[1],inactive
COc1cccc(N(C)C(=S)Oc2ccc3c(c2)CCCC3)n1,Potency,[1],inactive
same,Potency,[2],inactive
CC[C@H](NC(C)C)[C@H](O)c1ccc(O)c2[nH]c(=O)ccc12,Potency,[1],inactive
CCN1CCCC1CNC(=O)c1cc(S(N)(=O)=O)ccc1OC (centres undefined),Potency,[1],inactive
same,Potency,[2],inactive
CCCc1nc(C)c2c(=O)[nH]c(-c3cc(S(=O)(=O)N4CCN(CC)CC4)ccc3OCC)nn12,Potency,[1],inactive
same,Potency,[2],inactive
CO[C@@]12[C@H](COC(N)=O)C3=C(C(=O)C(C)=C(N)C3=O)N1C[C@@H]1N[C@@H]12,Potency,[1],inactive
OC(Cn1cncn1)(Cn1cncn1)c1ccc(F)cc1F,Potency,[1],inactive
same,Potency,[2],inactive
CS(=O)(=O)c1ccc([C@@H](O)[C@@H](CO)NC(=O)C(Cl)Cl)cc1,Potency,[1],inactive
same,Potency,[2],inactive
CC(C)(C#N)c1cc(Cn2cncn2)cc(C(C)(C)C#N)c1,Potency,[1],inactive
NC(N)=NC(N)=NCCc1ccccc1,Potency,[1],inactive
Nc1[nH]c(=O)ncc1F,Potency,[1],inactive
CCCOc1ccc(C(=O)OCCN(CC)CC)cc1N,Potency,[1],inactive
CCn1cc(C(=O)O)c(=O)c2cc(F)c(N3CCNCC3)cc21,Potency,[1],inactive
Nc1ccc(S(=O)(=O)Nc2ccccn2)cc1,Potency,[1],inactive
same,Potency,[2],inactive
Nc1nc(N)nc(-c2cc(Cl)ccc2Cl)n1,Potency,[1],inactive
C[C@@H](CN1CC(=O)NC(=O)C1)N1CC(=O)NC(=O)C1,Potency,[1],inactive
CC(C)C[C@H](NC(=O)[C@H](CCc1ccccc1)NC(=O)CN1CCOCC1)C(=O)N[C@@H](Cc1ccccc1)C(=O)N[C@@H](CC(C)C)C(=O)[C@@]1(C)CO1,Potency,[1],inactive
COc1cc([C@@H]2c3cc4c(cc3[C@H](O)[C@H]3COC(=O)[C@H]23)OCO4)cc(OC)c1OC,Potency,[1],inactive
CCN(C)C(=O)Oc1cccc([C@H](C)N(C)C)c1,Potency,[1],inactive
same,Potency,[2],inactive
CN1CCN(c2c(F)cc3c(=O)c(C(=O)O)cn4c3c2OCN4C)CC1,Potency,[1],inactive
COC(=O)Nc1nc2ccc(S(=O)c3ccccc3)cc2[nH]1 (centres undefined),Potency,[1],inactive
same,Potency,[2],inactive
Cc1ncc([N+](=O)[O-])n1CCO,Potency,[1],inactive
same,Potency,[2],inactive
Cc1cccc(Nc2ccncc2S(=O)(=O)NC(=O)NC(C)C)c1,Potency,[1],inactive
CN(Cc1cc(Br)cc(Br)c1N)C1CCCCC1,Potency,[1],inactive
same,Potency,[2],inactive
CCOc1cc(N)c(Cl)cc1C(=O)NCC1CN(Cc2ccc(F)cc2)CCO1 (centres undefined),Potency,[1],inactive
O=C(O)CSCC(=O)NC1CCSC1=O (centres undefined),Potency,[1],inactive
same,Potency,[2],inactive
C[C@@H]1CN(c2c(F)c(N)c3c(=O)c(C(=O)O)cn(C4CC4)c3c2F)C[C@H](C)N1,Potency,[1],inactive
Cc1ccc(S(=O)(=O)N[C@@H](Cc2ccccc2)C(=O)CCl)cc1,Potency,[1],inactive
O=C(O)c1ccc(-n2nc(-c3ccccc3O)nc2-c2ccccc2O)cc1,Potency,[1],inactive
same,Potency,[2],inactive
COc1cc2nc(N3CCCN(C)CC3)nc(NC3CCN(Cc4ccccc4)CC3)c2cc1OC,Potency,[1],inactive
CCC(=O)O[C@]1(C(=O)CCl)[C@@H](C)C[C@H]2[C@@H]3CCC4=CC(=O)C=C[C@]4(C)[C@@]3(F)[C@@H](O)C[C@@]21C,Potency,[1],inactive
same,Potency,[2],inactive
CCCCOc1ccc(CC(=O)NO)cc1,Potency,[1],inactive
CN(C)c1ccc(C(=C2C=CC(=[N+](C)C)C=C2)c2ccc(N(C)C)cc2)cc1,Potency,[1],inactive
CCCc1cc(C(N)=S)ccn1,Potency,[1],inactive
same,Potency,[2],inactive
CC(=O)CC(c1ccccc1)c1c(O)c2ccccc2oc1=O (centres undefined),Potency,[1],inactive
same,Potency,[2],inactive
CNS(=O)(=O)Cc1ccc2[nH]cc(CCN(C)C)c2c1,Potency,[1],inactive
same,Potency,[2],inactive
Cn1c(=O)c2c(ncn2CC(O)CO)n(C)c1=O (centres undefined),Potency,[1],inactive
same,Potency,[2],inactive
COc1c(N2CCNC(C)C2)c(F)cc2c(=O)c(C(=O)O)cn(C3CC3)c12 (centres undefined),Potency,[1],inactive
same,Potency,[2],inactive
Cc1cc(NS(=O)(=O)c2ccc(N)cc2)no1,Potency,[1],inactive
same,Potency,[2],inactive
O=S(=O)(O)CCS,Potency,[1],inactive
same,Potency,[2],inactive
NC(=O)c1cccnc1,Potency,[1],inactive
same,Potency,[2],inactive
COc1cc(NS(=O)(=O)c2ccc(N)cc2)nc(OC)n1,Potency,[1],inactive
same,Potency,[2],inactive
Nc1nc(N)c2nc(CNc3ccc(C(=O)NC(CCC(=O)O)C(=O)O)cc3)cnc2n1 (centres undefined),Potency,[1],inactive
same,Potency,[2],inactive
COC(=O)Nc1nc2ccc(C(=O)c3ccccc3)cc2[nH]1,Potency,[1],inactive
same,Potency,[2],inactive
N=C(N)c1ccc(OCCCCCOc2ccc(C(=N)N)cc2)cc1,Potency,[1],inactive
same,Potency,[2],inactive
N[C@@H](Cc1ccc(O)c(O)c1)C(=O)O,Potency,[1],inactive
same,Potency,[2],inactive
COc1cc(NCc2ccc3nc(N)nc(N)c3c2C)cc(OC)c1OC,Potency,[1],inactive
same,Potency,[2],inactive
OCc1ccc(-c2nn(Cc3ccccc3)c3ccccc23)o1,Potency,[1],inactive
same,Potency,[2],inactive
CCC(=O)O[C@]1(C(=O)SCF)[C@H](C)C[C@H]2[C@@H]3C[C@H](F)C4=CC(=O)C=C[C@]4(C)[C@@]3(F)[C@@H](O)C[C@@]21C,Potency,[1],inactive
same,Potency,[2],inactive
COc1ccc(C(=O)CC(=O)c2ccc(C(C)(C)C)cc2)cc1,Potency,[1],inactive
same,Potency,[2],inactive
CNNCc1ccc(C(=O)NC(C)C)cc1,Potency,[1],inactive
same,Potency,[2],inactive
CC(=O)[C@H]1CC[C@H]2[C@@H]3CCC4=CC(=O)CC[C@]4(C)[C@H]3CC[C@]12C,Potency,[1],inactive
same,Potency,[2],inactive
S=P(N1CC1)(N1CC1)N1CC1,Potency,[1],inactive
same,outcome,[2],inactive [at 0.409 µM]
CCN(CC)CC#CCOC(=O)C(O)(c1ccccc1)C1CCCCC1 (centres undefined),Potency,[1],inactive
same,Potency,[2],inactive
Cn1nnc2c(C(N)=O)ncn2c1=O,Potency,[1],inactive
same,Potency,[2],inactive
O=NN(CCCl)C(=O)NC1CCCCC1,Potency,[1],inactive
same,Potency,[2],inactive
CC(C)OC(=O)OCOP(=O)(CO[C@H](C)Cn1cnc2c(N)ncnc21)OCOC(=O)OC(C)C,Potency,[1],inactive
same,Potency,[2],inactive
COc1ccc(-c2ccc3cc(C(=O)O)ccc3c2)cc1C12CC3CC(CC(C3)C1)C2,Potency,[1],inactive
same,Potency,[2],inactive
Cc1c(-c2ccc(O)cc2)n(Cc2ccc(OCCN3CCCCCC3)cc2)c2ccc(O)cc12,Potency,[1],inactive
same,Potency,[2],inactive
CO[C@@H]1[C@@H](OC(N)=O)[C@@H](O)[C@H](Oc2ccc3c(O)c(NC(=O)c4ccc(O)c(CC=C(C)C)c4)c(=O)oc3c2C)OC1(C)C,Potency,[1],inactive
same,Potency,[2],inactive
CC(C)NCC(O)c1ccc(NS(C)(=O)=O)cc1 (centres undefined),Potency,[1],inactive
same,Potency,[2],inactive
O=C(O)c1cc(=O)[nH]c(=O)[nH]1,Potency,[1],inactive
same,Potency,[2],inactive
CC(=O)[C@H]1CC[C@H]2[C@@H]3CC=C4C[C@@H](O)CC[C@]4(C)[C@H]3CC[C@]12C,Potency,[1],inactive
same,Potency,[2],inactive
O=C(O)C1CCCN(CCC=C(c2ccccc2)c2ccccc2)C1 (centres undefined),Potency,[1],inactive
same,Potency,[2],inactive
C[C@@H]1C[C@H]2[C@@H]3CCC4=CC(=O)C=C[C@]4(C)[C@@]3(Cl)[C@@H](O)C[C@]2(C)[C@@]1(OC(=O)c1ccco1)C(=O)CCl,Potency,[1],inactive
same,Potency,[2],inactive
O=C(O)c1cn(C2CC2)c2cc(N3CCNCC3)c(F)cc2c1=O,outcome,[1],inactive [at 9.52 µM]
same,Potency,[2],inactive
NC(=O)c1ccc2[nH]ccc2c1,Potency,[1],inactive
same,Potency,[2],inactive
CCC(C)(C)c1ccc(CC(C)CN2C[C@@H](C)O[C@@H](C)C2)cc1 (some centres undefined),Potency,[1],inactive
same,Potency,[2],inactive
C[C@]12C=CC(=O)C=C1CC[C@@H]1[C@@H]2C(=O)C[C@@]2(C)[C@H]1CC[C@]2(O)C(=O)CO,Potency,[1],inactive
same,Potency,[2],inactive
